Where “and” joins values, the source holds several entries; their conditions need not be identical. Identical values can stand only once. Counter-ions that a name gives are not always drawn. ± gives the standard deviation of the averaged measurements. Over roughly 3,200 compounds, “nuclei count (viability) relative to DMSO” has its median near 99; the lowest 2% begin near 16. What follows is part of a selection rich in the lowest values, with near analogues and random picks from the rest.

This test deals with U2OS. The test can be described thus: nuclei count (viability) relative to DMSO (% of DMSO); higher = more viable cells. Conditions: 10 µM; 24 h. On the procedure: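 Primary image-based screen in U2OS cells: compounds at 10 uM for 24 h, then a 1 h o-propargyl-puromycin (OPP) pulse, click labelling, and high-throughput microscopy. Mean cytoplasmic OPP intensity and nuclei count were normalised to DMSO wells within each plate (DMSO = 100) and averaged over triplicate plates.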
Consider `COC[C@H](NC(=O)c1cnc(C)s1)C(=O)N[C@@H](COC)C(=O)N[C@@H](Cc1ccccc1)C(=O)[C@@]1(C)CO1` [Oprozomib (ONX 0912)], for which the nuclei count turned out to be 11.1.
The figure for `COC(=O)[C@H](Cc1ccccc1)NC(=O)[C@@H](N)CC(=O)O` [Aspartame] is 108; for `O=C(CCc1ccc(O)cc1)c1c(O)cc(O)cc1O[C@@H]1O[C@H](CO)[C@@H](O)[C@H](O)[C@H]1O` [Phlorizin (Phloridzin)] it is 82.5; for `Oc1cc2c(c(Cl)c1O)CCNCC2c1ccccc1` (stereo not given) it is 91.2.
Then `O=C1CCc2c(ccc3ccccc23)O1` [Splitomicin], with 104 ± 5.1; and `CCCC[C@@H](C=O)NC(=O)[C@H](CC(C)C)NC(=O)OCc1ccccc1` [Calpeptin], with 102 ± 1.9.
Then `CC(NC(=O)C(Cc1ccccc1)NC(=O)OCc1ccccc1)C(=O)CF` (stereo not given), with 95; and `CC(C)C[C@@H](C=O)NC(=O)[C@H](CC(C)C)NC(=O)[C@H](CC(C)C)NC(=O)OCc1ccccc1`, with 10.9 and 7.59; and `CC1C(=O)OC2C(O)C34C5CC(C(C)(C)C)C36C(OC(=O)C6O)OC4(C(=O)O5)C12O` (stereo not given) [Ginkgolide B], with 95.
As for `NCCCCCc1c[nH]cn1` [Impentamine dihydrobromide], the nuclei count was 90.5.
Then `CN(Cc1ccccc1)C(=O)[C@H](Cc1ccc2ccccc2c1)NC(=O)[C@@H]1CCCN1C(=O)Nc1ccccc1[N+](=O)[O-]`, with 100; and `OC(c1cc(C(F)(F)F)nc2c(C(F)(F)F)cccc12)C1CCCCN1` (stereo not given) [Mefloquine hydrochloride], with 10.7.
`Oc1ccc(OC2CCCCO2)cc1` (stereo not given) [Deoxyarbutin] registered a nuclei count of 91.1.
In the case of `COC(=O)[C@@H]1CC2=CC(=O)CC[C@]2(C)[C@@]23O[C@@H]2C[C@@]2(C)[C@@H](CC[C@@]24CCC(=O)O4)[C@H]13` [Eplerenone], the nuclei count turned out to be 104 ± 3.6.
Compound `Cc1cc(Nc2ncc(Cl)c(Nc3ccccc3S(=O)(=O)C(C)C)n2)c(OC(C)C)cc1C1CCNCC1` [Ceritinib (LDK378)] gave a nuclei count of 14.7.
The figure for `CC(C)Oc1cc(Nc2nc(N[C@@H](C)c3ccc(F)cn3)ncc2Cl)n[nH]1` is 52.7.
Then `Cc1cccc(C)c1NC(=O)C[N+](C)(C)C`, with 106.
Then `CCn1nnc2c(N3CCOCC3)nc(-c3ccc(NC(=O)Nc4ccc(C(=O)N5CCN(C)CC5)cc4)cc3)nc21`, with 77.7.
Consider `CC(C)c1ccc(Cn2ccc3c4c(N)nc(NC5CC5)nc4ccc32)cc1`, for which the nuclei count was 29.3.
The figure for `Cc1c(NC(=O)N2CCOCC2)ccc2c1c1ccccc1n2C(C)C` is 94.6.
`CC(C)C[C@H](NC(=O)CNC(=O)c1cc(Cl)ccc1Cl)B(O)O` yielded a nuclei count of 9.55.
Then `CC(C)C[C@H](NC(=O)[C@H](CCC(=O)O)NC(=O)CNC(=O)c1ccc(/C=C/C(=O)O)cc1)C(N)=O`, with 97.5; and `CC(C)C[C@H](NC(=O)CNC(=O)c1cc(Cl)ccc1Cl)B1OC(=O)C(CC(=O)O)(CC(=O)O)O1`, with 11.6.
Turning to `N=C(N)c1ccc(N2CCN(C3CCN(CC(=O)O)CC3)CC2)cc1`, the nuclei count amounted to 104.
Then `CCCC(=O)[O-].[Na+]` [Sodium butyrate], with 89.2.
Then `CC1=C(/C=C/C(C)=C/C=C/C(C)=C/C(=O)O)C(C)(C)CCC1O` (stereo not given) [4-Hydroxyretinoic acid], with 101; and `NC(C(=O)O)c1ccc(C(=O)O)c(C(=O)O)c1` (racemic), with 102.
The figure for `COc1cccc(-c2cc(NCc3ccc4c(c3)OCO4)nc(N)n2)c1` is 19.1.
For the compound `COCC(=O)O[C@]1(CCN(C)CCCc2nc3ccccc3[nH]2)CCc2cc(F)ccc2[C@@H]1C(C)C` [Mibefradil dihydrochloride], the nuclei count came to 81.7.
In turn, `CC(C)[C@H]1c2ccc(F)cc2CC[C@@]1(CCN(C)CCCc1nc2ccccc2[nH]1)OC(=O)C1CC1` [NNC 55-0396 dihydrochloride] returned a nuclei count of 10.5.
The figure for `CC(C)c1ccc(NC(=O)Cn2cnc3c2c(=O)n(C)c(=O)n3C)cc1` is 103.
Then `COc1cc2c(NC3CCN(C(C)C)CC3)nc(N3CCC(F)(F)CC3)nc2cc1OCCCN1CCCC1`, with 50.6; and `C[C@@H]1CN(CCCn2c3ccccc3c3ccccc32)C[C@H](C)N1` [Rimcazole dihydrochloride], with 80; and `CCN(CCO)CCCC(C)Nc1ccnc2cc(Cl)ccc12` (stereo not given) [Hydroxychloroquine], with 85.7.
As for `CCN(CC)CCCC(C)Nc1ccnc2cc(Cl)ccc12` (stereo not given) [Chloroquine diphosphate], the nuclei count worked out at 103.
Then `CCN(CC)CCCC(C)Nc1c2ccc(Cl)cc2nc2ccc(OC)cc12` (stereo not given) [Quinacrine dihydrochloride dihydrate], with 12.9.
The figure for `CCN(CC)CCCC(C)Nc1ccnc2cc(Cl)ccc12` (stereo not given) [Chloroquine] is 96.6.
The figure for `CCN(CCO)CCCC(C)Nc1ccnc2cc(Cl)ccc12` (stereo not given) [Hydroxychloroquine sulfate] is 96.1.
The compound `CC1=CC(=O)C(C(C)C)=CC1=O` [Thymoquinone] registered a nuclei count of 103.
The figure for `COc1ccc(CCN(C)CCCOc2ccc(S(=O)(=O)c3c(C(C)C)n(C)c4ccccc34)cc2)cc1OC` is 47.5.
The figure for `C1CCC(C(CC2CCCCN2)C2CCCCC2)CC1` (stereo not given) [Perhexiline maleate] is 5.66.
With `COc1cc(-c2cn(C)c(=O)c3cnccc23)c(OC)cc1CN(C)C`, the nuclei count came out at 110.
Then `Cc1ccc(-n2nc(C(C)(C)C)cc2NC(=O)Nc2ccc(OCCN3CCOCC3)c3ccccc23)cc1` [BIRB 796 (Doramapimod)], with 94.7.
Then `COc1ccc(NC(=O)c2ccc(-c3ccc(-c4noc(C)n4)cc3C)cc2)cc1OCCN(C)C`, with 100; and `C[n+]1cc2c3c(ccc2c2ccc4cc5c(cc4c21)OCO5)OCO3` [Sanguinarine chloride], with 12; and `COc1ccc2cc3[n+](cc2c1OC)CCc1cc2c(cc1-3)OCO2` [Berberine HCl], with 98.6.
The figure for `Cc1[nH]c2ccccc2c1C(Nc1ccccn1)c1ccc(Cl)cc1` (stereo not given) is 93.9; for `CC[N+](C)(CC)CC(=O)Nc1c(C)cccc1C` [N-Methyllidocaine iodide] it is 98.4.
`CC1=C(C(=O)OCCN(Cc2ccccc2)c2ccccc2)C(c2cccc([N+](=O)[O-])c2)C(P2(=O)OCC(C)(C)CO2)=C(C)N1` (stereo not given) [Efonidipine hydrochloride monoethanolate] displayed a nuclei count of 99.9.
Then `COc1cc(NC(C)CCCN)c2ncccc2c1` (stereo not given) [Primaquine diphosphate], with 15.7.
